Assay outcomes: PubChem BioAssay, National Center for Advancing Translational Sciences (NCATS)
AmpC no deterg – blocks E. coli AmpC beta-lactamase in detergent-free assay; Potency, µM (doses to about 57.1 µM), most hits filed as inhibitors; hit rate 0.52% among 330,000; AmpC nitrocefin hydrolysis, absorbance 480 nm, 0.0001% Triton; P00811; further: nearly all actives have a fitted effect of over 20% in size
Target sequence (P00811 whole entry, looked up): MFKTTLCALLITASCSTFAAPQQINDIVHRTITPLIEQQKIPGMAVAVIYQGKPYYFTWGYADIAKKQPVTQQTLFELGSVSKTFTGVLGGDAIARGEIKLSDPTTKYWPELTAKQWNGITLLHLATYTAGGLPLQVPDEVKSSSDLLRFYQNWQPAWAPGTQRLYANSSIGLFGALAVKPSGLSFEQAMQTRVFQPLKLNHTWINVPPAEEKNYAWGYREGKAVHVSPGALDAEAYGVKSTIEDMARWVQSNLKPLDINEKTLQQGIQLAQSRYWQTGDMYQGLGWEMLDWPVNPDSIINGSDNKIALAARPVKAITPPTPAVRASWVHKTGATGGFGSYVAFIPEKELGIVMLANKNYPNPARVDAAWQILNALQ
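AmpC (5.3 nM in the dispensed reagent) in 20 mM phosphate pH 7.0 with 0.01% (detergent screen) or 0.0001% Triton X-100 was preincubated with compounds for 15 min at room temperature. Nitrocefin was then added from an 800 uM solution, and hydrolysis was followed at 480 nm.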
AMA1 RON2 block – disrupts binding of P. falciparum AMA1 to RON2 | Potency, µM (series often up to 58.2 µM), hits mostly inhibitors | AID 720542 | hit rate 0.2% among 360,000 | AlphaScreen AMA1-biotinylated RON2 peptide binding; further: nearly all actives have a fitted effect of over 45% in size
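AMA1 (3D7) with his tag at 25 nM final met compounds first, then biotinylated RON2 peptide at 25 nM; detection used donor plus acceptor beads, 10 µg/mL apiece, read by AlphaScreen after 30 min at room temperature.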
Pf growth 96h – P. falciparum growth inhibition at 96 hours; Potency, µM (doses to about 28.7 µM), actives largely listed as inhibitors; P. falciparum luciferase reporter growth, 96 h; hit rate 6.9% among 320,000; AID 504834
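Compounds incubated with erythrocytes infected by luciferase-expressing P. falciparum (2% hematocrit, 0.05% parasitemia final) for 96 hours, 37 C in 5% CO2. Growth inhibition scored as decreased luciferase luminescence.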
Pf growth 48h – inhibits P. falciparum growth in the first generation, 48 h; AID 504832; hit rate 5.9% among 310,000; Potency, µM (highest dose often 28.7 µM), hits mostly inhibitors; P. falciparum luciferase growth in erythrocytes, 48 h
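Read-out is firefly luciferase luminescence from an integrated reporter in P. falciparum, so falling signal marks reduced parasite growth. Infected erythrocytes were at 2% hematocrit and 0.1% parasitemia (final) in Albumax-supplemented RPMI 1640.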
HCV inh – HCV inhibition. Huh7.5.1 HCVcc-Cre infection, luciferase reporter, 44 h. Potency, µM (doses to about 41.8 µM), actives largely listed as inhibitors. hit rate 3.4% among 340,000. AID 651820
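Cells (1,000/well) were plated 4 h before compound, then infected with HCVcc-Cre virus (~0.5 moi). After 44 h further culture, infection was read as luciferase luminescence following a 15 min substrate incubation at room temperature.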
AmpC inh detg – AmpC beta-lactamase inhibition with detergent present. Potency, µM (titrated, usually from 114 µM), hits mostly inhibitors. P00811. hit rate 0.041% among 370,000. AID 485294. AmpC hydrolysis of nitrocefin, absorbance 480 nm, 0.01% Triton; further: nearly all actives have a fitted effect of over 25% in size
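AmpC (5.3 nM in the dispensed reagent) in 20 mM phosphate pH 7.0 with 0.01% (detergent screen) or 0.0001% Triton X-100 was preincubated with compounds for 15 min at room temperature. Nitrocefin was then added from an 800 uM solution, and hydrolysis was followed at 480 nm.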
Numbers stand for hits; – = inactive; ? = inconclusive; · = no result given; [ ] = another dose, or the depositor's remark. A selection: hits, their analogues and other compounds. The true share with any hit is near 11%. The call rests on the fitted dose curve; in most records, active means well fitted curve in the direction sought with a large enough effect; inconclusive means small, poorly fitted or top-dose-only effect, or another doubt; inactive means no such curve, though single readings can be large; an effect the other way counts as inactive or inconclusive.

SMILES | AmpC no deterg | AMA1 RON2 block | Pf growth 96h | Pf growth 48h | HCV inh | AmpC inh detg
O=c1c2c(ncn2C2CCCC2)n(Cc2ccccc2)c(=O)n1CCOc1ccccc1 | – | – | ? | 17µM | ? | –
Cc1cccc(N2CCN(c3ccc4cc(S(=O)(=O)N5CCCCC5)ccc4n3)CC2C)c1 (configuration not stated) | – | – | 10µM | ? | ? | –
CC(=O)c1ccc(OCCCC(=O)Nc2cccc(S(=O)(=O)N3CCCCCC3)c2)cc1 | ? | – | · | · | ? | ·
CCN(CC)C(=O)COc1ccc2c3c(c(=O)oc2c1)CCCC3 | – | – | – | ? | – | –
Cc1nc(N2CCCC2)ncc1C(=O)NCc1cccc(Cl)c1 | · | · | · | · | · | –
COc1cccc(-n2ccn(CC(=O)Nc3ccccc3F)c(=O)c2=O)c1 | · | · | · | · | · | –
COC(=O)CCc1c(C)c(C(=O)c2cc(OC)c(OC)c(OC)c2)c2ccccn12 | – | – | ? | 10µM | – | –
O=[N+]([O-])c1cccc(N=NN(CCO)c2cccc([N+](=O)[O-])c2)c1 | – | – | · | – | 1.1µM | –
COc1ccc(CNCCC(c2ccc(OC(C)C)cc2)C(C)C)cc1OC (configuration not stated) | – | – | ? | ? | 8.9µM | ?
O=C(O)c1ccc2c(c1)C(=O)N([C@H](Cc1c[nH]c3ccccc13)C(=O)O)C2=O | – | · | – | ? | · | ?
CCOC(=O)c1c(NC(=O)COc2ncnc3ccccc23)sc(C(C)=O)c1C | – | –[11.6 µM] | ? | – | 7.08µM | –
Cc1cc(C)n(CC(=O)Nc2cc(F)ccc2F)c(=O)c1C#N | · | · | · | · | · | –
CCOc1ccc(-n2c(SCC(=O)Nc3ccc(CC)cc3)nc3c(oc4ccccc43)c2=O)cc1 | · | · | · | · | · | –
Cc1ccccc1Cn1c(C)c(CNCCCc2ccccc2)c(C(=O)O)c1C | · | · | · | · | · | –
Cc1ccc(NC(=O)Cc2csc(C)n2)c(C)c1 | · | · | · | · | · | –
O=C(NCc1ccccc1Cl)c1c2c(nc3ccccc13)C(=O)N(C1CCCCC1)C2 | · | · | · | · | · | –
COc1ccc(C(C)(C)C)cc1NC(=O)CN1C(=O)C(=O)N(Cc2ccco2)C1=O | – | – | ? | ? | – | –
N#C/C(=C\C=C\c1ccccc1[N+](=O)[O-])c1nc(-c2ccc3c(c2)OCO3)cs1 | – | – | – | – | 11.2µM | –
Cn1c(=S)oc2ccccc21 | – | ? | – | – | – | –
COC(=O)Cn1cc(C#N)c2ccccc21 | – | – | – | – | – | –
N=C1c2ccccc2CN1c1ccc(F)c([N+](=O)[O-])c1 | – | – | ? | 12µM | – | –
Cc1nc2ccc(S(=O)(=O)c3ccc4nc(C)[nH]c4c3)cc2[nH]1 | – | – | ? | – | – | –
Cc1ccn2c(C=O)c(-c3ccc(F)cc3)c(C=O)c2c1 | – | – | ? | – | 11µM | –
O=C(NC1CCCC1)c1ccc(CNc2c(N3CCOCC3)c(=O)c2=O)cc1 | – | – | – | · | – | –
COc1ccc(OCCn2c(=O)sc3ccccc32)cc1 | – | – | 2.9µM | – | – | –
Cc1cccc(N2CCN(c3ccc4cc(S(=O)(=O)N5CCCCC5)ccc4n3)CC2)c1C | – | – | ? | 12µM | – | –
CC(=O)c1ccc(OCc2cc(C(=O)N(C)CCOc3ccc(C)cc3)no2)cc1 | – | – | – | – | 13µM | –
